Most compounds without a hit are left out; they make up all but 11% or so of the library.
G9a inh: blocks human histone lysine methyltransferase G9a; Q96KQ7; G9a H3K9 monomethylation, AlphaScreen, 2 h; Potency, µM (doses to about 102 µM), actives largely listed as inhibitors; hit rate 8.8% among 350,000; AID 504332; further: nearly all actives have a fitted effect of over 75% in size
Target sequence (Q96KQ7 913-1193 limits assumed): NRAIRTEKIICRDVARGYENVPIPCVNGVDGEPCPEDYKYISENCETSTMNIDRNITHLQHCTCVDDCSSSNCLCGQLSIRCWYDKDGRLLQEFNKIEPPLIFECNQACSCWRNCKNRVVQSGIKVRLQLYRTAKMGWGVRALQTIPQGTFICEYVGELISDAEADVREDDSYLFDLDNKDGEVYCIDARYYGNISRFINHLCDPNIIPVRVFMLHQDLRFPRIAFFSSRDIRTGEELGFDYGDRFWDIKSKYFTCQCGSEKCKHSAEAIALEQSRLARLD
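Signal arises when biotinylated H3K9 peptide, once monomethylated, bridges streptavidin donor and antibody-captured acceptor beads. Enzyme at 20 nM was preincubated 15 min with test compounds; peptide 500 nM and SAM 20 uM then reacted for 2 h.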
Tau fibril ThT: blocks human tau fibril formation measured by thioflavin T; P10636; recombinant tau K18 P301L, heparin-induced fibrillization, ThT fluorescence; Potency, µM (doses to about 57.4 µM), usual class: inhibitors; hit rate 2.1% among 270,000; AID 1460; further: nearly all actives have a fitted effect of over 55% in size
Target sequence (P10636 561-689 P618L limits assumed): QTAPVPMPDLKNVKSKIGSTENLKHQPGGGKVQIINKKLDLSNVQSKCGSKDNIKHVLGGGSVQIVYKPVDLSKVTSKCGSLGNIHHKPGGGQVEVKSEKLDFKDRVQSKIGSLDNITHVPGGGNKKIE
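ThT emission at 510 nm, taken 1 hr after adding 30 uM dye, quantifies aggregates formed when 20 uM heparin acts on human tau K18 P301L for 6 hr at 37 C.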
Tau fluor counter: counter-screen for tau fibril formation inhibitors | tau K18 P301L (four-repeat tau fragment) Alexa594 fluorescence, heparin fibrillization | Potency, µM (highest dose often 57.7 µM) | AID 1463 | hit rate 0.93% among 280,000; further: nearly all actives have a fitted effect of over 55% in size
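Human K18 P301L tau (15 uM unlabeled plus 0.24 uM Alexa 594-labeled, final) in 100 mM sodium acetate pH 7 was mixed with compound and 20 uM heparin and incubated 6 hr at 37 C.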
Coupling enz: inhibits coupling enzyme system, counter-screen for aldolase hits; hit rate 0.67% among 290,000; activity change, negative = inhibition, % at 58.2 µM, hits read low; coupling enzyme system counterscreen, AmpLite Red fluorescence; AID 2472; in the data active means activity change below about -30%
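Counterscreen lacking aldolase: glyceraldehyde-3-phosphate coupling-enzyme reagent preincubated 10 min at RT with compound (at 57.5 uM final), then substrate/coupling system with AmpLite Red added; fluorescence read at 525/598 nm after 20 min RT.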
Sfp inh: Sfp phosphopantetheinyl transferase inhibition | Potency, µM, usual class: inhibitors | Q9F4F7 | Biochemical Sfp PPTase activity, qHTS | hit rate 3.5% among 310,000;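 further: the enzyme is Sfp with the accession as filed and its product quenches rhodamine fluorescence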
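Fluorescence-quenching assay: 15 nM Sfp-PPTase preincubated 15 min at room temperature with compound, then 5 uM rhodamine-CoA and 12.5 uM BHQ-2-labelled YbbR peptide added. Fluorescence (ex 525/em 598 nm) read at start and after 30 min; difference gives rate.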
Tau fibril FP: inhibitors of human tau fibril formation | Potency, µM (doses to about 57.7 µM), hits mostly inhibitors | hit rate 0.39% among 280,000 | P10636 | K18 P301L tau heparin fibrillization, Alexa594 FP, 6 h; further: nearly all actives have a fitted effect of over 55% in size
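Human K18 P301L fragment (15 uM unlabeled plus 0.24 uM Alexa 594-labeled) in 100 mM sodium acetate pH 7 with compound, aggregation induced by 20 uM heparin for 6 hr at 37 C. ThT (30 uM) added for 1 hr, then Alexa 594 FP read.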
Each line names hits and unclear results; the compound was inactive in the other large screens; ! = a repeat was not active. Unless noted, the call rests on the fitted dose curve; in most records, active means well fitted curve in the direction sought with a large enough effect; inconclusive means small, poorly fitted or top-dose-only effect, or another doubt; inactive means no such curve, though single readings can be large; an effect the other way counts as inactive or inconclusive.

O=C1CCCC2(O)C1C(c1cccc(Br)c1)NC(=O)N2Cc1ccccc1 (centres undefined)	G9a inh 45µM, Sfp inh inconclusive
CC(=O)Nc1ccc(NC(=O)C(C)OC(=O)CCCN2C(=O)c3cccc4cccc(c34)C2=O)cc1 (centres undefined)	none (no result: Tau fibril ThT, Tau fluor counter, Coupling enz, Sfp inh, Tau fibril FP)
N#Cc1cc2cc3c(cc2nc1SCC(=O)OC1CCCCC1)OCO3	none
O=C1CC(N2CCN(c3ccc(F)cc3)CC2)C(=O)N1c1ccc2c(c1)OCO2 (centres undefined)	none
CCOCc1nnc(NC(=O)c2cccc(OC)c2)s1	G9a inh 50µM
Cc1cccnc1NCc1ccc(O)c2ncccc12	G9a inh 1.8µM, Tau fibril ThT inconclusive
O=C1N=C(N2CCN(c3ccccc3)CC2)S/C1=C\c1ccco1	G9a inh 40µM, Tau fibril ThT 14µM
O=C1CCN(C(=O)Nc2ccccc2Cl)N1	G9a inh 10µM, Tau fibril FP inconclusive
O=C(CN1C(=O)NC2(CCCC2)C1=O)OCCOc1ccccc1Cl	none (no result: Tau fibril ThT, Tau fluor counter, Coupling enz, Sfp inh, Tau fibril FP)
COc1ccc(/C=c2\sc3nc(-c4ccccc4)c(-c4ccccc4)n3c2=O)cc1OC	G9a inh 35.5µM, Tau fibril ThT inconclusive, Sfp inh 17.8µM, Tau fibril FP inconclusive
Cc1cccc(CSc2nc3c(cc2C#N)CCC3)c1	none
CCC1CCc2nc3sc(C(=O)Nc4cccc(F)c4)c(N)c3cc2C1 (centres undefined)	none (no result: Coupling enz, Sfp inh)
CC(=O)Nc1ccc(S(=O)(=O)Nc2nnc(C(C)C)s2)cc1	G9a inh 25µM
O=C(O)CSc1c2c(nc3cc(C(=O)Nc4cccc(C(F)(F)F)c4)ccc13)CCC2	G9a inh 39.8µM (no result: Tau fibril ThT, Tau fluor counter, Coupling enz, Tau fibril FP)
O=C(COc1ccc(Cl)cc1Cl)NNC(=S)Nc1ccc(F)cc1	G9a inh 11µM
CCOC(=O)n1n[n+]([O-])c2ccccc21	none
Cc1cc(C)n(C(=O)CSc2ccc(Cl)cc2)n1	none (no result: G9a inh)
Cc1cccc2sc(NNC(=O)c3ccc(S(=O)(=O)N4CCc5ccccc5C4)cc3)nc12	G9a inh 40µM, Sfp inh inconclusive
COc1ccc(CCn2c3c(c(=O)[nH]c2=O)C(NC(=O)c2ccccc2F)(C(F)(F)F)C(=O)N3)cc1OC (centres undefined)	none (no result: Coupling enz, Sfp inh)
COc1ccc(S(=O)(=O)N2CCOCC2)cc1NC(=O)CCNC(=O)c1ccc([N+](=O)[O-])cc1	G9a inh 3.5µM (no result: Tau fibril ThT, Tau fluor counter, Coupling enz, Sfp inh, Tau fibril FP)
Cc1cc(C)n2nc(/C(C#N)=C/c3ccccn3)c(C#N)c2n1	G9a inh inconclusive, Tau fibril ThT 22µM, Tau fluor counter inconclusive, Tau fibril FP inconclusive
CCN(CC)P(=O)(Nc1ccc(C)cc1Br)c1ccc(N(C)C)cc1NC(=O)c1ccco1 (centres undefined)	G9a inh 39.8µM, Tau fibril ThT inconclusive
CCOc1cc(/C=C2\CCn3c2nc2cc(Cl)ccc2c3=O)ccc1O	G9a inh inconclusive (no result: Tau fibril ThT, Tau fluor counter, Tau fibril FP)
Cc1ccc(OC(=O)CCS(=O)(=O)c2ccc(C)cc2)cc1	none (no result: G9a inh, Tau fibril ThT, Tau fluor counter, Tau fibril FP)
CCSc1nc2c(c(=O)[nH]c(=O)n2C)n1CC(O)COc1ccccc1 (centres undefined)	none
CCOc1c(Cl)cc(Cl)cc1CNCCNCCO	G9a inh 50µM (no result: Coupling enz)
CCN(CC(=O)Nc1ccc(NC(C)=O)cc1)C(=O)c1cc2ccccc2oc1=O	none (no result: Tau fibril ThT, Tau fluor counter, Coupling enz, Sfp inh, Tau fibril FP)
Cc1ccc(-c2noc(-c3ccno3)n2)cc1	none
CCn1c(SCC(=O)NNC(=O)c2ccc(C)cc2)nnc1C1CC1	none (no result: Tau fibril ThT, Tau fluor counter, Tau fibril FP)
COc1ccc(C(=O)CCN2CCN(c3ccc(OC)cc3)CC2)cc1	G9a inh 40µM (no result: Tau fibril ThT, Tau fluor counter, Tau fibril FP)
CCN(CC)C(c1ccc(C)cc1)c1nnnn1C1CCCCC1 (centres undefined)	none
CN1CCN(c2ccc([N+](=O)[O-])cc2C(=O)N2CCCCC2)CC1	none
CCc1ccc(NC(=S)N(Cc2ccc(Cl)cc2)Cc2ccc(C(=O)O)cc2)cc1	Sfp inh 18µM
CCCCSCc1[nH]c(=O)[nH]c1C(=O)CCCCC(=O)OCC	G9a inh inconclusive
COC(=O)CCCC1=CC2=CC(=O)C(C)(OC(=O)c3cccs3)C(=O)C2=CN1CCCCO (centres undefined)	Tau fibril ThT inconclusive, Coupling enz -41!
O=C1/C(=C\c2ccco2)CCC/C1=C\c1ccco1	G9a inh inconclusive, Tau fibril ThT 17.8µM, Sfp inh 11.2µM, Tau fibril FP inconclusive
O=C(CC1C(=O)NCCN1Cc1cccc(Oc2ccccc2)c1)NCC1CCOCC1 (centres undefined)	G9a inh 45µM
O=C(Nc1ccc(N2CCOCC2)cc1)c1ccccc1SCC(=O)N1CCCC1	G9a inh 7.1µM
COc1ccc(C2=CC(c3cccc(C)c3)n3nnnc3N2)cc1 (centres undefined)	G9a inh inconclusive, Tau fibril ThT inconclusive (no result: Coupling enz, Sfp inh)
COc1ccc(CNS(=O)(=O)NCc2ccc(C)cc2)cc1OC	none
O=S1(=O)CCN(Cc2ccccc2C(F)(F)F)CC1	none
O=C(CSc1cccc[n+]1[O-])Nc1ccccc1Oc1ccccc1	G9a inh 2µM, Sfp inh 40µM
CCOc1ccc2nc(SCC(=O)c3ccc(O)cc3O)sc2c1	none (no result: Tau fibril ThT, Tau fluor counter, Tau fibril FP)
COc1ccc(C2C(C(=O)c3ccco3)=C(O)C(=O)N2c2nnc(C)s2)cc1 (centres undefined)	Sfp inh 10µM (no result: G9a inh)
COc1cc(SC)ccc1C(=O)OCC(=O)NC1CCCCC1	none
Cc1[nH]c(C)c(S(=O)(=O)N2c3ccccc3CC2C)c1C(=O)N1CCCCC1 (centres undefined)	none (no result: G9a inh, Tau fibril ThT, Tau fluor counter, Coupling enz, Tau fibril FP)
COc1ccc(C2C(C#N)=C3NC(=O)c4c(sc5c4CCCCC5)N3C3=C2C(=O)CC(C)(C)C3)cc1 (centres undefined)	Sfp inh 56.2µM
Cc1cc(C)nc(/N=C(\NC(=O)C(C)(C)C)Nc2ccc(F)cc2)n1	G9a inh 44.7µM
COC(=O)c1c(NC(=O)CN2CCC3(O)CCCCC3C2c2ccc(OC)cc2OC)sc(C)c1C (centres undefined)	G9a inh 28µM, Sfp inh 20µM
CCN(C(=O)c1c(C)cc(=O)oc1C)c1ccc2c(c1)OCO2	none
c1csc(CN2CCOCC2)c1	G9a inh 8.9µM
O=C(CCCn1c(=O)c2cccn2c2cccnc21)NCc1ccccc1Br	Tau fibril ThT inconclusive (no result: Coupling enz, Sfp inh)

Source: PubChem (National Center for Advancing Translational Sciences (NCATS))
